Laboratory results as given in PubChem BioAssay (NCATS).
Results filed as inconclusive are left out. A call without a number means that no potency is given here. Activity calls are given as the source filed them. Calls come from the whole dose curve; as a rule, active = well fitted inhibition curve with a large enough effect; inconclusive = small, poorly fitted or top-dose-only effect; inactive = flat fitted curve, though single readings scatter.

Target: Calcium and integrin-binding protein 1 (Homo sapiens) (UniProt Q99828)
Sequence (Q99828 whole entry, looked up): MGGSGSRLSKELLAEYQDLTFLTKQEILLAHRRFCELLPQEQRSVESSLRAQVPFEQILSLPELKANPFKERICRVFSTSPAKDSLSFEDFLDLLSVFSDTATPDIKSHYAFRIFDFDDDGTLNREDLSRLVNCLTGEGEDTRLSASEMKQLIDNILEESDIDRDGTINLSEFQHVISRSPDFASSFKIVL
Assay: Primary qHTS for Identification of Calcium Integrin Binding Protein 1 (CIB1) Competitor (AID 1508620); note: top concentration of the series differs between compounds
Settings: CIB1-GST / FITC-alphaIIb peptide fluorescence polarization; series mostly up to 114 µM
Method in brief: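 Fluorescence polarization competition: GST-tagged CIB1 (1 uM final) preincubated with compound 15 min at room temperature, then FITC-labelled alphaIIb peptide (100 nM final) added. After 15 min at room temperature, polarization read at Ex 480/Em 540.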

SMILES	Potency
Cc1cc(C)n2ncc(C(=O)NC3CCC(C(C)(C)C)CC3)c2n1 (centres undefined)	inactive
N#Cc1ccc(S(=O)(=O)N2CCN(S(=O)(=O)c3ccc4c(c3)OCCO4)CC2)cc1	inactive
CCOC(=O)c1ccoc1-c1ccc2ncnc(NCc3ncc[nH]3)c2c1	inactive
CC(C)c1ccccc1-c1ncc(F)c(NCC2CCN(c3cnccn3)C2)n1 (centres undefined)	inactive
NC(=O)c1c(-c2ccccc2)no[n+]1[O-]	inactive
Cc1nnc(-c2cnn(C)c2N)n1CCCn1ccnc1	inactive
N#Cc1cccnc1SC1=NS(=O)(=O)c2ccccc21	inactive
Cc1ccc(NC(=O)c2cnn3c(C)cc(C)nc23)cc1	inactive
c1nc(OCc2cnc[nH]2)c2cc(-c3ccc4c(c3)OCO4)ccc2n1	inactive
CN(C)c1ccc(-c2cc(O)c3ncccc3c2)cc1	inactive
COc1ccc(S(=O)(=O)NC2CCN(C#N)CC2)cc1	inactive
CC(=O)N1c2ccc(S(=O)(=O)Nc3ccc(C)c(C)c3)cc2CC1C (centres undefined)	inactive
Cc1cc2c(s1)c1cnn(Cc3c(F)ccc(Cl)c3F)c(=O)c1n2C	inactive
CC(C)(C)c1cccc(NC(=O)Nc2nnc(-c3ccncc3)s2)c1	inactive
COc1ccc(OC)c(C2=Nn3c(nnc3-c3ccccc3O)SC2)c1	inactive
Cc1cc2c(s1)c1cnn(Cc3c(F)c(F)c(C(F)(F)F)c(F)c3F)c(=O)c1n2C	inactive
Cc1cn([C@H]2C[C@H](N[S+](=O)([O-])c3ccc4c(c3)OCCO4)[C@@H](CO)O2)c(=O)[nH]c1=O	inactive
Cc1ccc(CCN2C(=O)c3ccc(C(=O)O)cc3C2=O)cc1	inactive
N=c1c2c(ccn1CCCCc1ccccc1)Oc1ccc3ccccc3c1C2c1ccccc1 (centres undefined)	inactive
Cn1c2cc(B(O)O)sc2c2cnn(Cc3ccccc3F)c(=O)c21	inactive

SMILES	Potency
Cc1ccnc(NC(=S)N2CC3CN(c4cccc(C(F)(F)F)c4)CC3C2)c1 (centres undefined)	inactive
CC(C)(C)NS(=O)(=O)c1cccc(-c2nnc(SCc3ccc(C(=O)O)cc3)n2-c2ccccc2)c1	inactive
O=S(=O)(Nc1ccccc1)c1ccc(O)c2ncccc12	inactive
CN(Cc1ccccc1)C(=O)C1CCN(Cc2cccc3ccccc23)CC1	inactive
Cc1ccc(C[C@H](C(=O)O)N2C(=O)c3ccc(C(=O)O)cc3C2=O)cc1	inactive
CCOC(=O)c1cccc(-n2cnc(/C=C3\NC(=O)N(CC(=O)OC(C)(C)C)C3=O)c2)c1	inactive
Cc1cnc(-c2ccccc2C(C)O)nc1NCc1ccc(-c2cccnc2)cc1 (centres undefined)	inactive
Cc1c(-c2ccccc2)no[n+]1[O-]	inactive
Cc1ccc(C(=O)Nc2ccc(N3CCCCC3)cc2)cc1	inactive
FC(F)(F)c1cc(N2CCN(C(=S)Nc3cc(Cl)ccn3)CC2)cc(C(F)(F)F)c1	inactive
CN(Cc1ccc(-c2ccc(C#N)cc2)o1)c1ccc(N2CCN(C(=O)OC(C)(C)C)CC2)cc1	inactive
CCOC(=O)c1[nH]c2c(c1C)C(=O)CCC2	inactive
COc1ccc(-c2nnc3n2N=C(c2ccccc2OC)CS3)cc1	inactive
Cn1c2cc(Br)sc2c2cnn(Cc3c(F)cccc3F)c(=O)c21	inactive
COc1ccc(OC)c(-c2nnc3n2N=C(c2ccccc2OC)CS3)c1	inactive
O=S(=O)(Nc1nc(-c2ccccc2C(F)(F)F)nc2ccccc12)c1ccc(-c2ccnc(C(F)(F)F)c2)cc1	inactive
COc1cccc(C2c3c(ncn(-c4cccnc4)c3=N)Oc3ccc4ccccc4c32)c1 (centres undefined)	inactive
O=[S+]([O-])(c1cc2ccccc2o1)N1CCN([S+](=O)([O-])c2c(F)cccc2F)CC1	inactive
Cc1cc(C)nc(NC(=S)N2CCN(Cc3cccc4ccccc34)CC2)c1	inactive
